# From PubChem BioAssay (Tox21)
# A number with no mark means an inactive call. Calls come from the whole dose curve; as a rule, active = well fitted activation curve with a large enough effect in the repeat runs; inconclusive = weak or mixed curves; inactive = flat fitted curve, though single readings scatter.
# Assay: A CellTox Green Cytotoxicity Assay to monitor cytotoxicity in HEK293 cells - 0 hour (AID 1224869); note: nearly all actives have a fitted effect of over 50% in size
# Conditions: CellTox Green fluorescence; series mostly up to 76.8 µM; cytotoxicity: at the top concentration
# Excerpt: National Center for Advancing Translational Sciences [NCATS]
# NIH Chemical Genomics Center [NCGC]
# U.S. Environmental Protection Agency [EPA]
# National Institutes of Environmental Health Sciences [NIEHS]
# National Toxicology Program [NTP]
# Cell-based models are critical for drug discovery. Determining the natural cytotoxic effects resulting from test compounds is an essential research activity. A CellTox Green Cytotoxicity Assay to monitor cytotoxicity in real time of continues cell culture during 40 hours of the compound treatment was used to screen Tox21 10K library compounds in Hek293 cells. CellTox Green Cytotoxicity Assay is a nonlytic, homogeneous, biofluorescent method to measure cytotoxicity in cell culture after experimental manipulation. The assay system uses a proprietary asymmetric cyanine dye that is excluded from viable cells but preferentially stains the dead cell's DNA. […] Viable cells produce no appreciable increases in fluorescence. Therefore, the fluorescence signal produced by the binding interaction with dead cell DNA is proportional to cytotoxicity.
# The mixture of Hek293 cell suspension and reagents were dispensed at 600cells/6 ul/well in 1536-well tissue culture treated black solid bottom plates using a Multidrop dispenser. After the assay plates were incubated at a 37 C/5% CO2 incubator for 5 hours, 23 nL of compounds dissolved in DMSO, positive and negative controls was transferred to the assay plate by a pintool work station. The plates were incubated at 37 C for 40 hours. The fluorescence intensity were measured at 0h, 8h, 16h, 24h, 32h and 40h time points using ViewLux plate reader during compound treatment.
# % is set by controls: 0 for no effect and ±100 for the full control effect.
row,Compound,cytotoxicity
1,CCOC(=O)C(C)(C)C,8.92%
2,CO[Si](CCCS)(OC)OC,1.24%
3,c1ccc(CNc2ncnc3nc[nH]c23)cc1,0.0548%
4,O=C(Oc1ccccc1C(=O)O)c1ccccc1O,7.66% [at 35.3 µM]
5,NC(=O)C1(N2CCCCC2)CCN(CCCC(=O)c2ccc(F)cc2)CC1,-1.02% [at 35.3 µM]
6,Cc1ccc2c(c1)c1c3n2CCNC3CCC1 (stereo not given),3.89% [at 35.3 µM]
7,CC1=NN(c2ccc(S(=O)(=O)O)cc2)C(=O)C1N=Nc1ccccc1 (stereo not given),8.74%
8,CCCCCCCCC(=O)OCC,-0.544%
9,CCCCC(CC)COC(=O)c1ccccc1 (stereo not given),2.04%
10,COc1ccc(N=Nc2cc(C)c(N=Nc3ccc(S(=O)(=O)O)cc3)cc2OC)cc1,-15.3%
11,COc1ccc(OC)c(NC(=O)CC(C)=O)c1,0.182%
12,CNC(=O)C(c1ccccc1)c1ccccc1,1.03%
13,CCc1nccnc1C,-3.48%
14,C=CCOc1c(Br)cc(Br)cc1Br,-16.3%
15,CC(C)CCO,4.45%
16,CO[Si](CCCCl)(OC)OC,0.552%
17,CCCCCCCCCCC,0.578%
18,C=CCOc1cc(Cl)ccc1C(=O)NCCN(CC)CC,2.92% [at 35.3 µM]
19,NC(=O)NC(=O)Cc1ccccc1,-0.832% [at 35.3 µM]
20,COCC(=O)Nc1c(I)c(C(=O)NCC(O)CO)c(I)c(C(=O)N(C)CC(O)CO)c1I (stereo not given),-14.3% [at 35.3 µM]

row,Compound,cytotoxicity
1,CCC(O)C(C)(C)C (stereo not given),16%
2,COC(OC)C(C)c1ccccc1 (stereo not given),-3.09%
3,C=COCCOCCOC=C,-0.481%
4,CC(C)COC(=O)CCCCC(=O)OCC(C)C,-3.3%
5,CCOC(=O)CC#N,1.3%
6,O=C(COCCOCCOCC(=O)Nc1c(I)cc(I)c(C(=O)O)c1I)Nc1c(I)cc(I)c(C(=O)O)c1I,0.936% [at 35.3 µM]
7,CN[C@@H]1[C@H](O)[C@H](NC)[C@H]2O[C@@]3(O)C(=O)C[C@@H](C)O[C@H]3O[C@@H]2[C@H]1O,-7.03% [at 35.3 µM]
8,C=C[Si](C)(C)O[Si](C)(C)C=C,1.28%
9,CC1=CC[C@H](CC=O)C1(C)C,-2.99%
10,O=C(O)Cc1cccc(-c2cc(CCCCCCc3ccc(O[C@H]4O[C@H](CO)[C@@H](O)[C@H](O)[C@@H]4O)c(-c4cccc(CC(=O)O)c4)c3)ccc2O[C@H]2O[C@H](CO)[C@@H](O)[C@H](O)[C@@H]2O)c1,3% [at 0.29 µM]
11,Cc1nc([N+](=O)[O-])cn1-c1ccc([N+](=O)[O-])cc1,2.04% [at 35.3 µM]
12,CCOC(=O)OCC/C(SC(=O)OCC)=C(\C)N(C=O)Cc1cnc(C)nc1N,1.57% [at 35.3 µM]
13,CCCCC(C)C(=O)O (stereo not given),-0.999%
14,C[N+](C)(C)CC(O)CCl (stereo not given),0.669%
15,CC(C)(C)c1ccc(C=O)cc1,-4.98%
16,CCOC(=O)CC(CC(=O)OCC)(OC(C)=O)C(=O)OCC,-6.73%
17,FC(F)(F)/C(=N\OCC1OCCO1)c1ccc(Cl)cc1,1.1%
18,O=[Si]=O,-14.4%
19,COCCOCCOCCOC,-7.6%
20,C=CC(C)(O)CC/C=C(\C)CC (stereo not given),-2.91%
